A selection: hits, their analogues and other compounds. The true share with any hit is near 3.5%.
LmPK inh: blocks Leishmania mexicana pyruvate kinase activity. 290,000 tested, 0.37% active. purified LmPK, Kinase-Glo ATP luminescence, 1 h. AID 1721. Potency, µM (top dose mostly 57.5 µM), without a hit: at the highest dose activity change, negative = inhibition, actives largely listed as inhibitors; further: on the % scale 0 is the no-effect control and ±100 the full control effect
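qHTS format; LmPK 0.1 nM; substrates PEP 0.5 mM and ADP 0.1 mM. One-hour room-temperature incubation, then coupled luciferase luminescence; 0.5 nM enzyme wells mark activation.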
NS1 function inh: blocks influenza NS1 protein function; Potency, µM (series often up to 46.1 µM), without a hit: at the top dose activity, positive = more growth; 270,000 tested, 0.4% active; AID 2326; calls by dose curve; further: actives are rising curves; nearly all actives have a fitted effect of over 50% in size
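Compounds were scored for reversing the slow growth caused by influenza A NS1 in S. cerevisiae, measured by optical density at 600 nm. Assay medium contained 2% galactose at pH 6.0; NS1-free yeast of the same strain were the positive control.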
RE007 growth inh: less growth of the S. pombe RE007 Vpr strain | S. pombe RE007 Vpr strain, BacTiter-Glo ATP luminescence, 24 h | Potency, µM (titrated, usually from 92.2 µM), inactives show top-dose activity change, negative = less growth, most hits filed as inhibitors | 360,000 tested, 0.21% active | AID 651644; active means well fitted falling curve with a large enough effect; inconclusive means small, poorly fitted or top-dose-only effect; inactive means no such curve, though single readings can be large or run the other way; further: on the % scale 0 is the no-effect control and ±100 the full control effect; nearly all actives have a fitted effect of over 50% in size
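Fission yeast RE007 carrying one integrated HIV-1 vpr copy, seeded at OD 0.01 in PMG+AL medium with 23 nL pinned compound. Grown 24 h at 30 degrees; viability read by BacTiter-Glo luminescence after 5 min.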
Tb PYK inh: blocks Trypanosoma brucei pyruvate kinase | Potency, µM (titrated, usually from 76.8 µM), for the others: at the highest dose activity, negative = inhibition, usual class: inhibitors | 410,000 tested, 0.12% active | TbPYK enzyme, Kinase-Glo Plus ATP luminescence, 45 min | AID 624173 | Q57TT1; further: on the % scale 0 is the no-effect control and ±100 the full control effect; nearly all actives have a fitted effect of over 50% in size
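Readout: single end-point luminescence (Kinase-Glo Plus, 10 min). Reaction conditions were TbPYK/substrate plus 130 uM ADP, 45 min at RT, pH 7.2 TEA buffer. No-enzyme wells served as controls, and data were normalized before concentration-response fitting.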
Sm TGR inh: blocks Schistosoma mansoni thioredoxin glutathione reductase; 360,000 tested, 3% active; purified TGR, DTNB reduction, TNB absorbance 405 nm; Potency, µM (highest dose often 114 µM), for inactives: at the highest dose activity change, negative = inhibition, most hits filed as inhibitors; AID 485364; Q962Y6; further: on the % scale 0 is the no-effect control and ±100 the full control effect; nearly all actives have a fitted effect of over 60% in size
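Kinetic colorimetric format: TGR-catalysed, NADPH-driven DTNB reduction monitored via TNB absorbance. Enzyme dispensed at 20 nM; compound exposure 15 min at room temperature before reaction start.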
Giardia FBPA inh: Giardia lamblia aldolase inhibition; purified Giardia FBPA; 290,000 tested, 0.71% active; AID 2451; Potency, µM (doses to about 59.6 µM), for inactives: at the top dose activity, negative = inhibition, usual class: inhibitors; further: on the % scale 0 is the no-effect control and ±100 the full control effect; nearly all actives have a fitted effect of over 55% in size
Target sequence (A8B2U2 whole entry, looked up): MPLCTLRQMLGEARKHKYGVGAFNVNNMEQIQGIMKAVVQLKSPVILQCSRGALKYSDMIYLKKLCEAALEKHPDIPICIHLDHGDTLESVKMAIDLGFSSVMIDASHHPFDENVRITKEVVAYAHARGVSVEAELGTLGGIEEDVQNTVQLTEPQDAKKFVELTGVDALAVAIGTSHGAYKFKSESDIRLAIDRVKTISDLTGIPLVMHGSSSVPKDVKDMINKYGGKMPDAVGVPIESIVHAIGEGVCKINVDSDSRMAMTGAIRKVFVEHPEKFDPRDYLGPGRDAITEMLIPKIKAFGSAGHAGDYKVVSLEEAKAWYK
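40 nM FBPA preincubated 10 min at RT with compound (up to 57.5 uM final), then substrate plus GAPDH/TPI/NAD/arsenate coupling and diaphorase/resazurin added. Fluorescence read after 20 min at RT, 525/598 nm.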
* hit, by the source's call; ? = inconclusive; . = no result shown; [ ] = another dose, or the depositor's remark. Unless noted, the call rests on the fitted dose curve; in most records, active means well fitted curve in the direction sought with a large enough effect; inconclusive means small, poorly fitted or top-dose-only effect, or another doubt; inactive means no such curve, though single readings can be large; an effect the other way counts as inactive or inconclusive. Potency means the concentration at half of the fitted maximal effect.

SMILES	LmPK inh	NS1 function inh	RE007 growth inh	Tb PYK inh	Sm TGR inh	Giardia FBPA inh
CCCCn1c(-c2csc3c2CCCC3)n[nH]c1=S	13µM*	-88%	2%	?	7%	1%
CCN1C(=O)/C(=C2\C=Cc3ccccc3N2CC)OC1=S	.	-40%	1%	7%	.	.
CCOC(=O)C1=C(CCl)NC(=O)NC1c1ccc2c(c1)OCO2 (stereo not drawn)	-5%	6%	-22%	0%	8.9µM*	1%
O=C(/C=C/c1ccco1)Nc1ccc(Oc2ccc(Cl)cc2)cc1	0%	-9%	?	-4%	-36%	-8%
Cc1cccc(C(=O)n2c(=S)nc3cc(C)ccn32)c1	11µM*	0%	-13%	-6%	-1%	5%
Cc1nc(-c2ccc(S(=O)(=O)NCc3ccccc3Cl)cc2)co1	.	.	.	-4%	9%	.
Cn1c(N)c(C#N)c2c(c1=S)COC(C)(C)C2	-4%	13%	-4%	-12%	-36%	-12%
Cc1ccccc1-n1c(-c2ccncc2)n[nH]c1=S	32µM*	7%	-5%	?	9%	?
O=C1c2sc3nc4c(c(=O)n3c2C(=O)N1c1ccccc1)CCC4	-23%	-132%	-17%	-12%	18µM*	0%
COc1ccccc1NC(=O)CC(c1ccc(F)cc1)c1ccco1 (stereo not drawn)	1%	-7%	2%	-3%	?	-17%
O=C(O)C1Nc2c(O)cc(Cl)c([N+](=O)[O-])c2C2C=CCC12 (stereo not drawn)	?	.	5%	-26%	3.5µM*	?
O=C(O)c1cc(-c2ccccc2)n(-c2ccc(F)cc2)n1	7%	13%	-6%	3%	11%	-8%
COc1ccc2cc1Oc1ccc(cc1)C[C@H]1c3cc(c(OC)cc3CCN1C)Oc1c(OC)c(OC)cc3c1[C@@H](C2)N(C)CC3	.	11%	-8%	2%	35µM*	-8%[21.7 µM]
O=C1/C(=C/c2ccc(N3CCOCC3)o2)SC(=Nc2ccccc2)N1CCc1c[nH]c2ccccc12	0%	-7%	58%	-20%	8.9µM*	-14%
CCOC(=O)c1c(C)[nH]c(C2=NNC(=NC3CC3)SC2)c1C	-22%	.	-15%	7.9µM*	9%	-8%
O=C(CCc1ccccc1)NCc1nc2cccnc2n1Cc1ccc(F)cc1	.	.	.	0%	2%	.
COc1ccc(Cl)cc1N=C1NC(=O)CC(C(=O)Nc2ccccc2C(F)(F)F)S1 (stereo not drawn)	.	.	.	0%	-8%	.
O=C1CC(N2CCSCC2)C(=O)N1c1ccc(Br)cc1 (stereo not drawn)	6%	-2%	?	-5%	?	2%
C[C@H](CCCC/C=C/C(=O)O)O[C@@H]1O[C@@H](C)[C@H](O)C[C@H]1O	.	.	-6%	3%	56µM*	.
COCCn1cnc2c(c1=O)c1nc3ccccc3nc1n2/N=C/c1ccco1	2%	1%	-16%	-3%	45µM*	0%
Cc1ccc(C(=O)NCc2ccc(Cl)c(Cl)c2)o1	3%	-113%	25µM*	1%	-13%	0%
CCC1CCCCN1Cc1ccc(CNS(=O)(=O)c2ccc3c(c2)oc(=O)n3C)o1 (stereo not drawn)	3%	7%	-9%	-8%	79µM*	-13%
Cc1[nH]c2ccccc2c1C(c1ccncc1)N1CCCCC1 (stereo not drawn)	2%	.	13%	-10%	1.8µM*	2%
Cc1cc(O)ccc1N/C=C1\CCCC1=O	3%	17%	1%	-12%	?	8.9µM*
COc1ccc(S(=O)(=O)N2CCN(Cc3cc(OC)c(OC)c(OC)c3)CC2)cc1	-6%	-18%	7%	3%	3%	?

Screens from PubChem.
